Data published in the supplement of paper PMC12669032.

Columns and labels:
Assay in all cases: growth AUC relative to DMSO control (median of replicates) (fraction); higher = more growth (less inhibition), active = hit call of the paper
Conditions in all cases: 20 µM; 24 h;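 active = AUC reduced over 20% with Padj below 0.05 in at least 2 of 3 replicates; inactive = otherwise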
[1] = test system: Akkermansia muciniphila
How it was run: (§1)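 OD600 was recorded every hour for 24 h in anaerobic monocultures of gut bacteria kept at 37 °C in mGAM, seeded at OD600 0.05 and given 20 µM compound in 1% DMSO. The area under each growth curve was scaled to the plate median of solvent-only wells, or to row and column medians for the industrial chemical plate. Before this step, the minimum OD was set to 0. Reported values are medians of three biological replicates run on separate days.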

[2] = test system: Bacteroides caccae
How it was run: as §1

[3] = test system: Bacteroides clarus
How it was run: as §1

[4] = test system: Bacteroides dorei
How it was run: as §1

[5] = test system: Bacteroides stercoris
How it was run: as §1

[6] = test system: Bacteroides thetaiotaomicron
How it was run: as §1

[7] = test system: Bacteroides uniformis
How it was run: as §1

[8] = test system: Bifidobacterium longum subsp. longum
How it was run: as §1

[9] = test system: Clostridium difficile
How it was run: as §1

[10] = test system: Collinsella aerofaciens
How it was run: as §1

Measured: growth AUC

CSc1nc(NC2CC2)nc(NC(C)(C)C)n1
inactive: [1] 0.845 | [2] 1.03 | [3] 0.988 | [4] 1.03 | [5] 0.871 | [6] 0.895 | [7] 1 | [8] 1.04 | [9] 1.04 | [10] 1.06

COc1cc(OC)nc(NC(=O)NS(=O)(=O)c2c(Cl)nc3ccccn23)n1
inactive: [1] 1.06 | [2] 1.02 | [3] 1 | [4] 1.02 | [5] 1.1 | [6] 1 | [7] 1.02 | [8] 1.02 | [9] 1 | [10] 1.03

COC(=O)c1ccc(C)cc1C1=NC(C)(C(C)C)C(=O)N1 (racemic)
inactive: [1] 1.03 | [2] 1.01 | [3] 0.971 | [4] 0.975 | [5] 0.863 | [6] 0.976 | [7] 1 | [8] 1 | [9] 0.972 | [10] 0.957

CC(C)N(C(=O)CS(=O)(=O)[O-])c1ccccc1.[Na+]
inactive: [1] 1.01 | [2] 1.02 | [3] 1.02 | [4] 1.04 | [5] 0.909 | [6] 0.955 | [7] 1.05 | [8] 1.29 | [9] 1.06 | [10] 0.967

CNC(=O)/C(=N/OC)c1ccccc1COc1cc(C(=O)O)ccc1C
inactive: [1] 1.01 | [2] 0.982 | [3] 1.03 | [4] 0.979 | [5] 0.967 | [6] 0.998 | [7] 1.01 | [8] 0.998 | [9] 0.991 | [10] 1

CCNC(=O)[C@@H](C)OC(=O)Nc1ccccc1
inactive: [1] 0.912 | [2] 0.991 | [3] 1.02 | [4] 0.992 | [5] 1.06 | [6] 1.01 | [7] 0.969 | [8] 0.976 | [9] 1.03 | [10] 1.1

c1cc2ccc3ccc4ccc5cccc6c(c1)c2c3c4c56
inactive: [1] 0.936 | [2] 1 | [3] 1 | [4] 1.01 | [5] 1 | [6] 1 | [7] 1 | [8] 1.03 | [9] 0.971 | [10] 0.993

CCOCCc1ccc(OCCNc2ncnc(CC)c2Cl)c(C)c1C
inactive: [1] 0.937 | [2] 0.929 | [3] 0.883 | [4] 0.942 | [5] 0.975 | [6] 0.915 | [7] 0.887 | [8] 0.923 | [9] 0.998 | [10] 0.94

CCc1cccc(C)c1NC(=O)C(=O)O
inactive: [1] 0.965 | [2] 1.01 | [3] 0.999 | [4] 1 | [5] 0.999 | [6] 0.942 | [7] 1 | [8] 1.02 | [9] 0.972 | [10] 0.983

C=C1C[C@]23C[C@@]1(O)CC[C@H]2[C@@]12C=C[C@H](O)[C@@](C)(C(=O)O1)[C@H]2[C@@H]3C(=O)O
inactive: [1] 1.24 | [2] 0.966 | [3] 0.999 | [4] 0.921 | [5] 1.01 | [6] 1.02 | [7] 0.947 | [8] 0.915 | [9] 0.931 | [10] 0.95

CCCCOCCOC(=O)COc1nc(Cl)c(Cl)cc1Cl
inactive: [1] 1.02 | [2] 0.954 | [3] 0.956 | [4] 0.948 | [5] 0.995 | [6] 0.963 | [7] 0.928 | [8] 0.934 | [9] 0.979 | [10] 0.977

CCCCCCCCOC(=O)COc1cc(Cl)c(Cl)cc1Cl
inactive: [1] 1.05 | [2] 0.98 | [3] 1 | [4] 0.968 | [5] 1.11 | [6] 1.01 | [7] 0.982 | [8] 0.97 | [9] 1.02 | [10] 0.94

CCc1cc(C(=O)O)cc(CC)c1C1C(=O)N2CCOCCN2C1=O
inactive: [1] 1.02 | [2] 1.04 | [3] 1.03 | [4] 1.05 | [5] 1.07 | [6] 0.999 | [7] 1.02 | [8] 1.04 | [9] 0.976 | [10] 1.03

Cc1cccc(C)c1O
inactive: [1] 1.02 | [2] 1.04 | [3] 0.987 | [4] 1.01 | [5] 1.03 | [6] 1.02 | [7] 1 | [8] 0.946 | [9] 1.03 | [10] 1.02

Oc1cccc2ccccc12
inactive: [1] 1 | [2] 1.04 | [3] 1 | [4] 0.987 | [5] 0.943 | [6] 0.993 | [7] 0.976 | [8] 0.999 | [9] 0.98 | [10] 0.959

CNC(=O)/C(=N/OC)c1ccccc1COc1cc(C)ccc1C
inactive: [1] 0.923 | [2] 1 | [3] 0.94 | [4] 1.01 | [5] 1.01 | [6] 0.946 | [7] 0.962 | [8] 0.972 | [9] 0.987 | [10] 0.968

O=[N+]([O-])c1ccc(O)cc1
inactive: [1] 1.02 | [2] 1.01 | [3] 0.994 | [4] 1.01 | [5] 1.11 | [6] 1.02 | [7] 1.01 | [8] 0.96 | [9] 1.02 | [10] 1.05

CON(C(=O)c1cc(C)oc1C)C1CCCCC1
inactive: [1] 0.96 | [2] 1 | [3] 1 | [4] 1 | [5] 1.04 | [6] 0.972 | [7] 0.997 | [8] 1.03 | [9] 0.972 | [10] 1.03

CC(C)(C)[C@@H](O)[C@@H](Cc1ccc(Cl)cc1)n1cncn1 (mixture of isomers)
inactive: [1] 1.1 | [2] 0.942 | [3] 0.98 | [4] 0.909 | [5] 0.933 | [6] 0.993 | [7] 0.966 | [8] 1.09 | [9] 0.938 | [10] 0.967

CCOc1nc(F)cc2nc(S(=O)(=O)Nc3c(Cl)cccc3C(=O)OC)nn12
inactive: [1] 0.983 | [2] 0.999 | [3] 0.984 | [4] 0.988 | [5] 0.978 | [6] 0.999 | [7] 0.987 | [8] 0.982 | [9] 0.98 | [10] 1.02

CSc1nnc(C(C)(C)C)c(=O)n1/N=C/C(C)C
inactive: [1] 0.944 | [2] 0.905 | [3] 1.04 | [4] 1.02 | [5] 1.35 | [6] 1.02 | [7] 0.988 | [8] 1.08 | [9] 1.01 | [10] 1.02

COc1ccc(Cl)c(Cl)c1Cl
inactive: [1] 0.963 | [2] 1.03 | [3] 1.01 | [4] 1.02 | [5] 0.971 | [6] 0.991 | [7] 1 | [8] 0.986 | [9] 0.964 | [10] 1.01

CC(C)(C)C(=O)C(Oc1ccc(Cl)cc1)n1ccnc1 (stereo not given)
inactive: [1] 1.07 | [2] 0.971 | [3] 0.987 | [4] 0.98 | [5] 1.04 | [6] 0.944 | [7] 0.984 | [8] 1.01 | [9] 0.962 | [10] 0.94

COC(=O)C(C)Oc1ccc(Cl)cc1Cl (stereo not given)
inactive: [1] 0.964 | [2] 1.05 | [3] 1 | [4] 1.05 | [5] 0.849 | [6] 1.01 | [7] 1.05 | [8] 1 | [9] 1.03 | [10] 0.987

CCCCCCCC/C=C\CCCCCCCCCCCC(=O)O
inactive: [1] 1.05 | [2] 1.01 | [3] 1.02 | [4] 0.995 | [5] 1.01 | [6] 1.02 | [7] 1.01 | [8] 0.902 | [9] 1 | [10] 0.983

CN(C)C(=O)Nc1cc(C(C)(C)C)on1
inactive: [1] 0.918 | [2] 1.01 | [3] 0.997 | [4] 1.01 | [5] 0.998 | [6] 0.995 | [7] 1.01 | [8] 1.01 | [9] 0.987 | [10] 0.989

C=CCO/N=C(\CCC)C1=C([O-])CC(C)(C)C(C(=O)OC)C1=O.[Na+] (stereo not given)
inactive: [1] 1.2 | [2] 1 | [3] 1.03 | [4] 0.933 | [5] 1.07 | [6] 1.02 | [7] 1.01 | [8] 1.05 | [9] 1.05 | [10] 1.03

COc1cc(OC)nc(NC(=O)NS(=O)(=O)c2c(-c3nnn(C)n3)cnn2C)n1
inactive: [1] 1.13 | [2] 0.99 | [3] 1 | [4] 0.94 | [5] 1.08 | [6] 1.01 | [7] 1 | [8] 1.01 | [9] 0.961 | [10] 0.978

CCCOC(=O)NCCCN(C)C
inactive: [1] 0.994 | [2] 1.01 | [3] 1.03 | [4] 1 | [5] 0.98 | [6] 1.02 | [7] 1 | [8] 1.02 | [9] 0.987 | [10] 0.975
